Rows were chosen to be rich in hits. Some 4.1% of all compounds tested hit in one or more screens of this group.
hgDAF12 agonist: agonists of H. glycines DAF-12 nuclear receptor. 1.8% of 370,000 active. HEK293 GAL4-hgDAF12 UAS-luciferase reporter, agonist luminescence; normalized to butyrate control. activation, % at 6.8 µM;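 active = activation above a cutoff set at the mean of all screened compounds plus 3 SD, cut at about 10% in these data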;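 also: 0% = DMSO wells and 100% = sodium butyrate wells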
ssDAF12 agonist: S. stercoralis DAF-12 activation, primary screen | activation, % at 6.8 µM | 1% of 370,000 active | HEK293 ssDAF-12/GRIP1 lit1-tk-luc reporter, luminescence; % of 3 µM dafachronic acid response;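 active = activation above the mean over all tested compounds plus 3 SD, cut at about 0.9% in these data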;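 also: 0% = DMSO-only wells and 100% = 3 µM delta7-dafachronic acid wells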
DAX1 inh-1: blocks DAX1 repression of SF-1 activated StAR promoter; inhibition, % at 6.8 µM; HEK293T StAR-luciferase reporter, SF-1/DAX-1 repression relief; 1.1% of 370,000 active;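 active = inhibition above the mean over all tested compounds plus 3 SD, cut at about 3.6% in these data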;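 also: 0% = DAX-1 cells with DMSO and 100% = cells lacking DAX-1 with DMSO; higher inhibition means more luminescence from relief of DAX-1 repression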
DAX1 inh-2: inhibitors of human orphan nuclear receptor DAX1 (NR0B1). inhibition, % at 6.75 µM. HEK293 Gal4-DAX1 luciferase reporter, luminescence. 0.99% of 340,000 active;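 active = inhibition above the mean over all tested compounds plus 3 SD, cut at about 4.2% in these data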;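 also: 0% = DAX1-transfected cells with DMSO and 100% = empty-vector control cells with DMSO; inhibition shows as a rise in luminescence from relieved DAX1 repression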
Target sequence (P51843 207-470 limits assumed): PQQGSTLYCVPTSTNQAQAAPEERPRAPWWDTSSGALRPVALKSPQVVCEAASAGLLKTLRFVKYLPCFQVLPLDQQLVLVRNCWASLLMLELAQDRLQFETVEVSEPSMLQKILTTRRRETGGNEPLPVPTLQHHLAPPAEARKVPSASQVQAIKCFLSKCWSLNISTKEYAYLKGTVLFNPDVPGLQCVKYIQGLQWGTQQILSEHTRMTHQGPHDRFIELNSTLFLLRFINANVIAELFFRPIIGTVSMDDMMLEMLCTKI
hcDAF12 agonist: H. contortus DAF-12 activation, primary screen. HEK293 hcDAF-12 lit1-tk-luc reporter, luminescence; 0% DMSO, 100% Δ7-dafachronic acid. AID 652067. 1.4% of 370,000 active. activation, % at 6.8 µM;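 active = activation above the mean of all tested compounds plus 3 SD, cut at about 5.5% in these data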;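 also: 100% = response to 3 µM Δ7-dafachronic acid high control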
* hit, by the source's call; x = not tested or not shown.

SMILES	hgDAF12 agonist	ssDAF12 agonist	DAX1 inh-1	DAX1 inh-2	hcDAF12 agonist
COc1ccc(NC(=O)CCSc2ccc(F)cc2)cc1	10	0	3	4.2*	3
COc1cc2c(cc1/C=C/C(=O)O)OC(C)C2 (stereo not given)	0	-1	0	0	-1
CC1CCCC(NCC(=O)Nc2ccc(C(N)=O)cc2)C1C (stereo not given)	6	1.7*	1	0	-1
CCCc1cc(C(=O)Nc2nccs2)cs1	12*	-1	3	0	4
Cc1cc(C)nc(N/N=C/c2sccc2C)n1	5	-1	2	1	0
Cc1ccsc1/C=N\NC(=O)c1cc(C(C)(C)C)[nH]n1	11*	-1	2	2	2
c1ccc2nc3c(nc2c1)CCCC3	0	-1	0	0	-1
CC(c1nnc(SCC(=O)N(C)C2CCS(=O)(=O)C2)n1-c1ccccc1)N(C)C (stereo not given)	1	-1	3.7*	0	-1
C[C@@H]1[C@H](c2ccccc2)OC(O)([C@H](Cc2ccccc2)NC(=O)OC(C)(C)C)CN1C (stereo not given in full)	3	-2	x	x	-1
CC(Oc1ccc(Cl)cc1Cl)C(=O)NNC(=O)c1ccncc1 (stereo not given)	-1	0	0	4.8*	-1
Cc1cc(C)n2nc(S(=O)(=O)N(CC(C)C)CC(C)C)nc2n1	0	1.0*	1	1	-1
CCOC(=O)c1ccc2nc(Nc3nc4ccc(F)cc4s3)sc2c1	-10	-2	-2	-4	-1
CCN(CC)CCn1c2ccccc2c2nc3ccccc3nc21	6	0	-1	2	6.1*
CCn1c(SCC(=O)c2cc(OC)ccc2OC)nnc1-c1ccncc1	-3	0	0	0	3
COCCNC(=O)COC(=O)CSCc1nc2ccccc2s1	2	0	0	-1	5.8*
CCCCCn1nnnc1C1(C)CCSCC(=O)N1Cc1ccco1 (stereo not given)	1	0	0	x	-2
Nc1nc2nn(-c3ccccc3)nc2c(=O)[nH]1	4	-1	0	1	2
O=C(COC(=O)Cn1cnc2ccccc2c1=O)Nc1cc(Cl)ccc1[N+](=O)[O-]	0	1	0	0	5.6*
COc1cccc(NC(=O)CSc2nc3c([nH]c4ccccc43)c(=O)n2C)c1	5	0	0	-1	6.4*
CC(C)C(=O)N[C@H]1[C@H](O)CCC[C@]12C(=O)N(Cc1ccccc1)c1ccccc12	3	-1	1	x	-2
COC(=O)[C@@]12CCCCC3=C1N(CCC3)C(=O)[C@H]2CC(=O)NCc1cccs1	4	-1	0	x	-2
CCn1c2ccccc2c2cc(Nc3cc(C)nc4ncnn34)ccc21	-8	-2	3.6*	-1	-1
Brc1ccc(/C=N/Nc2nc3ccccc3o2)cc1	12*	1.9*	1	4	5.9*
COc1cccc(NC(=O)c2cccc(OC)c2OC)c1	12*	0	2	1	0
C=CCNC(=O)COc1ccccc1C#N	6	-2	1	0	1
SMILES	hgDAF12 agonist	ssDAF12 agonist	DAX1 inh-1	DAX1 inh-2	hcDAF12 agonist
O=C(Cc1cccc(F)c1)Nc1ccc2c(c1)CCC2	4	-1	0	-1	-1
O=C(Nc1nccs1)c1ccc2c(c1)OCO2	11*	0	1	2	4
CCN(C)C(=O)CNc1nnnn1-c1ccccc1	6	-1	-1	x	-2
COc1ccccc1/C=N\NC(=O)c1cccc(S(=O)(=O)N(C)C)c1	0	-2	0	x	-1
COC(=O)C1=CC[C@@H](NC(=O)OC(C)(C)C)[C@H](O)[C@H]1O[Si](C)(C)C(C)(C)C	-3	-2	x	x	2
O=C(O)c1cc(=O)[nH]c2c(Cl)cccc12	2	1	0	0	5.8*
COc1ccc(Cc2nc3ccc(C(=O)NCC(C)(C)OC)cc3o2)cc1	9	0	2	4.6*	4
Cc1cccc(NC(=O)c2cccc3c2-c2ccccc2C3=O)c1C	-1	-1	0	x	-4
NC(=O)c1ccccc1Nc1nc(NCCO)nc(N2CCCC2)n1	0	-1	1	4.4*	-1
